HT1080 IDH1KD tx: toxicity to HT-1080 IDH1 knockdown cells (counter line); HT-1080 IDH1 knockdown viability, ATP luminescence, 48 h; Potency, µM (series often up to 46.1 µM), most hits filed as cytotoxic; 360,000 compounds, 2% hits; AID 686971
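CellTiter-Glo luminescence after 48 h compound exposure at 37 degrees C of IDH1-knockdown HT-1080 cells in 5% FBS RPMI. %Activity scaled between DMSO wells and cell-free media wells, with curves fitted and assigned curve classes.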
KB-V1 MDR tox: kills drug-selected multidrug resistant KB-V1 cells; KB-V1 MDR cells viability, CellTiter-Glo, 72 h; Potency, µM (titrated, usually from 46.1 µM), actives largely listed as cytotoxic; 400,000 compounds, 3.4% hits; AID 1347076; note: nearly all actives have a fitted effect of over 60% in size
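Readout: CellTiter-Glo luminescence, 10 min after addition. Cells: KB-V1 MDR subline, 72 h at 37 degrees C with compound. Analysis: corrected, normalized data fitted to concentration-effect curves.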
DT40 TDP1 no CPT: qHTS for Inhibitors of human tyrosyl-DNA phosphodiesterase 1 (TDP1): qHTS in cells in absence of CPT | Potency, µM (highest dose often 46.2 µM), usual class: inhibitors | 420,000 compounds, 15% hits | DT40 Tdp1-/- hTDP1 cells, no CPT, ATP luminescence, 48 h | AID 686978, 2013; note: nearly all actives have a fitted effect of over 55% in size
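DT40 Tdp1-/-;hTDP1 cells, no CPT (DMSO vehicle only), 400 cells/well; compounds pin-transferred; ≥48 hr, 37 °C; CellTiter-Glo 30 min RT dark, luminescence read.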
KB-3-1 tox: KB-3-1 parental cell cytotoxicity; 400,000 compounds, 1.4% hits; Potency, µM (highest dose often 46.1 µM), usual class: cytotoxic; KB-3-1 viability, CellTiter-Glo ATP luminescence, 72 h; note: nearly all actives have a fitted effect of over 60% in size
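Cells are dispensed, compounds pinned in, plates held at 37 °C for 72 h, then CellTiter-Glo is added and luminescence read after 10 minutes. Cell line: parental KB-3-1 in phenol-red-free DMEM, 10% FBS.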
HT1080NT lethal: kills 2HG-producing HT-1080-NT fibrosarcoma cells; HT-1080-NT fibrosarcoma viability, CellTiter-Glo ATP luminescence, 48 h; Potency, µM (series often up to 46.1 µM), actives largely listed as cytotoxic; 360,000 compounds, 1.6% hits;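 note: NT is the 2HG producing partner of a matched IDH1 knockdown line; nearly all actives have a fitted effect of over 55% in size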
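Viability by CellTiter-Glo luminescence after 48 h compound exposure at 37C of HT-1080-NT cells (750/well, RPMI, 5% FBS). % activity scaled between DMSO wells and medium-only wells, then curve-fitted and categorized by curve class.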
TDP1 cell CPT: growth inhibition of DT40 Tdp1-/-;hTDP1 cells with camptothecin (screen for TDP1 inhibitors). Potency, µM (titrated, usually from 46.2 µM), most hits filed as inhibitors. AID 686979. chicken DT40 Tdp1-/-;hTDP1 cells + 20 nM CPT, ATP luminescence, 48 h. 420,000 compounds, 12% hits; note: nearly all actives have a fitted effect of over 55% in size
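Chicken DT40 Tdp1-/- cells stably complemented with human TDP1 were seeded at 400 cells/well in medium containing 20 nM camptothecin, exposed to pin-transferred compounds, and grown at 37 °C for at least 48 hr. Viability was read as ATP luminescence.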
Numbers stand for hits; . = inactive; ? = inconclusive; / = no result given; [ ] = remark or other dose. A selection: hits, their analogues and other compounds. The true share with any hit is near 19%. Calls come from the whole dose curve; as a rule, active = well fitted curve in the direction sought with a large enough effect; inconclusive = small, poorly fitted or top-dose-only effect, or another doubt; inactive = no such curve, though single readings can be large; an effect the other way counts as inactive or inconclusive.

SMILES	HT1080 IDH1KD tx	KB-V1 MDR tox	DT40 TDP1 no CPT	KB-3-1 tox	HT1080NT lethal	TDP1 cell CPT
COc1ccc(-c2c(-c3cc(OC)cc(OC)c3)n(C)c3ccc(-c4cc(F)cc(OC)c4)cc23)cc1	.	.	16µM	.	.	?
CN(CCCC(=O)NCc1ccc2c(c1)OCO2)S(=O)(=O)c1ccc([N+](=O)[O-])cc1	.	/	23µM	/	.	?
Cc1cccc(CN2C(=O)c3ccccc3Sc3ccc(C(=O)NCCN4CCOCC4)cc32)c1	.	?	?	.	?	.
COc1cc(-c2n[nH]c(=S)n2-c2ccc(Br)cc2)cc(OC)c1OC	.	.	.	.	.	.
CCN(CC)CCCNC(=O)c1nn(-c2ccc(OC)cc2)c(=O)c2c1c1ccccc1n2C	/	.	.	.	/	.
NC(=O)c1cccn1Cc1cccc(Cl)c1	.	.	?	.	.	20.6µM
Cc1cccc(NC(=O)CSc2nc3ccccc3nc2N2CC(C)OC(C)C2)c1 (stereo not drawn)	.	.	?	?	.	?
C=CCc1c(C)nc(SC)nc1Nc1ccc(C(=O)O)cc1	?	20.6µM	.	?	.	.
CCOc1ccc(NC(=O)CSc2nc3ccccc3nc2N2CC(C)OC(C)C2)cc1 (stereo not drawn)	.	.	10µM	.	.	23µM
CC(C)OC1=CC(=O)OC(c2cccc(Cl)c2)C1 (stereo not drawn)	.	.	.	.	.	.
CC(C)Cc1nc(SCc2cccnc2)c2c(=O)n(C)c(=O)n(C)c2n1	.	?	?	.	.	18µM
O=C(OC(C(=O)Nc1ccc(Cl)cc1C(F)(F)F)c1ccccc1)c1c(Cl)cccc1Cl (stereo not drawn)	.	.	13µM	?	.	?
Cc1ccccc1CN1C(=O)c2ccccc2Sc2ccc(C(=O)NCCN3CCOCC3)cc21	.	.	23µM	.	.	?
COc1ccc(OCC(=O)Nc2cccc(-c3nc4ccccc4[nH]3)c2)cc1	?	?	?	.	.[9.24 µM]	14.6µM
COc1cc(CNCc2ccc(Br)cc2)cc(OC)c1	.	.	?	.	.	?
O=C(CCN1C(=O)c2ccccc2S1(=O)=O)Nc1ccc(F)c(F)c1F	.	.	.	.	.	.
O=C(NC1CCCC1)C(c1ccncc1)N(CCCN1CCOCC1)C(=O)c1ccc(-c2ccccc2)[nH]1 (stereo not drawn)	.	.	.	.	.	.
CN(CCOc1ccc(Cl)cc1)C(=O)c1cccc(S(=O)(=O)N2CCN(c3ccc(F)cc3)CC2)c1	.	?	5.2µM	?	?	7.3µM
COc1ccc2cc(C(=O)C3CCCN(C(=O)Cc4c(C)noc4C)C3)ccc2c1 (stereo not drawn)	.	?	21µM	.	.	23µM
Cc1nn(CC(=O)NCc2ccc(-n3cccn3)cc2)c(C)c1[N+](=O)[O-]	.	.	.	.	.	.
COc1ccc2[nH]c(=O)c(CNc3cc(C)ccc3C)cc2c1	.	.	15µM	.	?	15µM
COc1ccc(-c2nc(SCC(=O)Nc3ccc4c(c3)OCCO4)c(-c3ccc(F)cc3)[nH]2)cc1OC	/	.	21µM	.	/	?
CCCc1cc(C(=O)Nc2ccc(C(=O)c3ccc(C)cc3)cc2)n(C)n1	?	.	?	.	.	14.6µM
Brc1ccc(CN2C3=NCCCN3c3ccccc32)cc1	.	.	?	.	.	16.4µM
O=C(Nc1cccc(Br)c1)c1ccc(Cl)c(S(=O)(=O)N2CCOCC2)c1	.[9.24 µM]	4.6µM	18µM	?	7.1µM	15µM
COC(=O)COc1ccc(S(=O)(=O)NCc2ccc3c(c2)OCO3)cc1C	.	?	.	.	.	.
Fc1ccc2cnc(-c3ccccc3)c(-c3cccc(C(F)(F)F)c3)c2c1	.	.	18.4µM	.	.	16.4µM
COCC(C)NCc1cccc(C)c1 (stereo not drawn)	.	.	.	.	.	.
CN(CCc1ccccc1)C(=O)c1cccc(NC(=O)Cc2cccc(NC(=O)C3CCN(C(=O)C4CCCCC4)CC3)c2)c1	.	?	?	.	.	?

Source: PubChem BioAssay
